# Bioassay records as filed in PubChem.
# Peg3 prom inh-1: Peg3 promoter activity inhibition | HeLa PEG-Prom luciferase reporter, luminescence, overnight | inhibition, % at 20 µM | 360,000 tested, 1.7% active | AID 588405;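 active = inhibition of at least 50% at 20 µM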
# Shn3 inh set2: Schnurri-3 reporter inhibition in Clone20 osteoblasts; Clone20 osteoblast Shn3 3'UTR firefly luciferase, 24 h; inhibition, % at 12.5 µM; 360,000 tested, 0.52% active; AID 588674;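 active = mean inhibition of at least 75% with every replicate also reaching 75%; inconclusive = mean inhibition at least 75% but some replicate below; inactive = mean inhibition below 75%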;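 also: 0% = median of neutral control wells and 100% = pilot-screen positive control compound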
# LMP1 NFkB inh: Epstein-Barr LMP1 NF-kappaB reporter inhibition; LMP1-induced NF-kappaB luciferase reporter cells, luminescence; inhibition, % at 12.5 µM; 350,000 tested, 0.69% active; AID 504558; in the data active = inhibition above about 41%; inconclusive = no clear call, values can overlap the other calls;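 also: 0% = neutral control wells and 100% = reference inhibitor control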
# CF NFkB inh: cystic fibrosis NF-kB activation inhibition; KKLEB NF-kB-GFP reporter, PAF-induced, GFP fluorescence overnight; inhibition, % at 5 µM; 360,000 tested, 0.86% active;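 active = at least 50% inhibition at 5 µM, scaled per plate between neutral and stimulator controls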;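 also: PAF is a Pseudomonas aeruginosa culture filtrate used as stimulus; plate controls were PAF-stimulated DMSO wells for no effect and unstimulated DMSO wells for full effect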
# KKLEB cytotox: reduces viability of KKLEB cystic fibrosis airway cells. KKLEB CF airway cells viability, ATPlite luminescence, overnight; active compounds read low; cells stimulated with P. aeruginosa culture filtrate. activity change (cytotoxicity), % at 5 µM. 360,000 tested, 0.36% active;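 active = corrected activity change at or below -50% at 5 µM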
# HIF-2a block: inhibitors of HIF-2a | 786-0 RCC cells HIF-2a reporter, luciferase luminescence, overnight | inhibition, % at 18.8 µM | 360,000 tested, 0.72% active | AID 624352;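 active = inhibition of the luminescence signal of 40% or more relative to plate controls, in a single-dose primary screen at 18.75 µM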
# Peg3 prom inh-2: Peg3 promoter inhibition confirmation; shares compounds with Peg3 prom inh-1; inhibition, % at 20 µM; 1,300 tested, 84% active; HeLa PEG-Prom luciferase reporter, luminescence, overnight;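 active = at 20 µM dose, 40% or more inhibition averaged across four replicates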
# * marks the source's active call; other numbers are inactive results; ? = inconclusive; nt = not tested or not shown. Sampled rows, rich in hits. Any-hit rate of the full collection: about 2.9%.
SMILES,Peg3 prom inh-1,Shn3 inh set2,LMP1 NFkB inh,CF NFkB inh,KKLEB cytotox,HIF-2a block,Peg3 prom inh-2
CCN(CC)c1ccc(C(=C2C=CC(=[N+](CC)CC)C=C2)c2ccccc2)cc1,95.9*,96.7*,95.0*,85.0*,-86.3*,83.8*,98.6*
CCOC(=O)CCCCCC(=O)Nc1ccc2c(c1)C(=O)N([C@H](C)CO)C[C@H](C)[C@H](CN(C)C(=O)C1CCCCC1)OCCCC[C@@H](C)O2,-8.0,7.3,10.3,-6.4,2.7,-1.1,nt
O=C(CSCC(=O)Nc1ccccc1)N/N=C/c1c(O)ccc2ccccc12,52.0*,93.4*,51.4*,26.7,-14.9,5.4,nt
COC(=O)C[C@@H]1C=C[C@H](NC(=O)Nc2ccc(OC)cc2)[C@@H](CO)O1,nt,nt,nt,nt,nt,6.0,nt
COc1ccc(S(=O)(=O)N2CCOCC2)cc1NC(=O)COC(=O)C1CCC1,-9.8,0.9,-2.8,-9.2,-0.6,9.2,nt
O=C1C=CC(=O)C(CNc2ccc(C(=O)OCc3ccccc3)cc2)=C1,72.3*,95.5*,-11.7,68.2*,-20.2,24.1,nt
CCc1ccc2c(c1)Sc1ccccc1CC2N1CCN(C)CC1 (stereo unspecified),55.2*,-4.0,-9.6,10.4,-16.3,9.2,77.5*
CC(=O)[C@H]1CC[C@H]2[C@@H]3CCC4=CC(=O)CC[C@]4(C)[C@H]3CC[C@]12C,24.2,5.6,4.2,-4.8,-1.7,-4.5,nt
CCCC(=O)NC(c1ccc(OC)cc1)c1c(O)ccc2ccccc12 (stereo unspecified),34.8,0.0,-8.2,30.5,-16.8,27.5,nt
COc1ccc(CCN(C(=S)Nc2ccccc2)C2CC(=O)N(c3ccccc3)C2=O)cc1 (stereo unspecified),-0.2,22.3,-0.3,-7.2,1.2,-4.2,nt
CCC(c1ccc(O)c(O)c1)C(CC)c1ccc(O)c(O)c1 (stereo unspecified),100.3*,26.3,-17.4,84.1*,-21.2,78.6*,97.7*
Cc1ccc(NC(=O)CCN2CC(C)OC(C)C2)cc1C (stereo unspecified),8.6,-3.5,7.8,-8.4,14.9,4.5,nt
O=C1C(c2ccnc3ccccc23)=C(O)c2ccccc21,87.8*,72.3,6.4,-142.3,2.8,-9.8,0.4
O=C(N/C(=C\c1ccc(Br)cc1)C(=O)N1CCOCC1)c1ccc(Br)o1,0.8,-13.3,-0.7,5.9,-0.9,4.9,nt
Cc1cccc2cc(C#N)c(NCCNC(=O)c3ccccc3)nc12,-14.2,0.9,8.6,-17.9,3.9,-14.2,nt
O=C(c1ccc(CSc2nc3ccncc3[nH]2)cc1)N1CCCCCC1,-22.5,12.2,23.1,-0.1,-39.6,-100.7,nt
Cc1nc(N2CCN(c3ccccc3O)CC2)c2c(-c3ccccc3)csc2n1,66.0*,21.4,6.8,45.3,25.7,12.2,65.8*
CC1(C)Cc2nc(-c3ccccc3)nc(SCC(=O)N3CCCC3)c2CO1,7.9,3.5,-2.9,-7.6,16.2,14.7,nt
CC(=O)Nc1ccc(S(=O)(=O)NCC(=O)OCc2ccccc2)cc1,5.1,-23.9,0.4,-3.5,8.0,9.6,nt
Clc1cccc(Cc2c(-c3ccco3)nc3ccc(Br)cn23)c1,-8.0,-5.5,nt,43.1,-4.5,23.6,nt
c1ccc(-c2noc(-c3ccncc3)n2)nc1,-101.7,-48.8,6.4,8.5,1.6,-135.7,nt
C/C(N)=C(/C#N)C(=O)COC(=O)c1ccccc1C(=O)c1ccc(C)cc1,9.3,15.8,0.5,0.6,7.3,1.9,nt
CC1=CC(C)C2(CO)COC(c3cccnc3)C1C2C (stereo unspecified),-6.8,11.7,10.7,5.0,-7.4,17.1,nt
CN1CCN(c2nc(-c3ccccc3)nc3c2oc2ccccc23)CC1,65.9*,-12.1,-23.5,-59.4,-2.1,8.8,-3.0
CSc1ccccc1NC(=O)c1cc2ncc(Br)cn2n1,-220.9,-95.1,-36.4,-22.0,-3.9,-210.7,nt
SMILES,Peg3 prom inh-1,Shn3 inh set2,LMP1 NFkB inh,CF NFkB inh,KKLEB cytotox,HIF-2a block,Peg3 prom inh-2
COc1ccc(-n2cc(CNCCc3cnc[nH]3)c(-c3cccc(F)c3)n2)cc1,-20.0,33.2,-9.6,-11.4,-13.0,-19.1,nt
COc1ccc2nc(C)cc(SCC(=O)N/N=C/c3c(OC)ccc4ccccc34)c2c1,63.1*,0.5,-91.4,-4.9,-13.4,4.4,19.9
CCOC(=O)c1c(NC(=O)CSc2nnnn2-c2ccccc2OCC)sc2c1CC(C)(C)NC2(C)C,79.5*,8.1,1.7,21.7,-6.8,1.9,86.2*
O=C(O)c1cccc(COc2ccc(CO)cc2Cl)c1,100.0*,89.5*,91.2*,-8.6,-0.2,88.8*,87.8*
COc1ccc(C(NC(=O)C(C)C)c2ccc3cccnc3c2O)cc1 (stereo unspecified),60.7*,94.8*,24.1,3.3,-9.3,22.6,65.9*
Cc1ccc(NC(=O)c2cc(-n3cnnc3)ccc2Cl)cc1,5.7,-40.2,-1.8,-7.5,6.1,9.4,nt
Nc1nnc2cc(Cl)ccc2n1,-18.8,1.5,8.2,17.0,-1.1,3.3,nt
COc1ccc(-c2cc(C(=O)N3CCN(c4ncccn4)CC3)c3ccccc3n2)c(OC)c1,53.4*,12.0,5.8,-16.7,-25.9,8.6,44.8*
O=C(Nc1ccccc1)c1nc[nH]c1C(=O)NCCN(CCNC(=O)c1[nH]cnc1C(=O)Nc1ccccc1)CCNC(=O)c1[nH]cnc1C(=O)Nc1ccccc1,40.6,-3.8,-8.1,8.1,-3.1,1.0,nt
Cc1c(CN2CCC(CO)(CCOc3ccccc3)CC2)[nH]c2c(Cl)cccc12,99.3*,-49.6,-37.8,24.2,-14.2,5.7,99.4*
COc1ccc(CC(N)c2csc(Nc3cccc(OC)n3)n2)cc1 (stereo unspecified),69.5*,-1.9,nt,-8.6,3.1,22.7,96.5*
CCCCCCCCOC(=O)c1cc([N+](=O)[O-])c(Sc2ncnc3nc[nH]c23)c([N+](=O)[O-])c1,82.7*,98.7*,8.2,1.7,-8.7,-53.3,72.7*
CCCCCN1C=CC(=C2C(=O)c3ccccc3C2=O)C=C1,103.1*,93.1*,76.2*,-5.3,-82.4*,88.2*,90.6*
Cc1ncc(CO)c(/C=N/Nc2ccc(C(F)(F)F)cn2)c1O,61.6*,81.1,29.8,6.3,2.1,10.6,67.0*
Fc1c(F)c(F)c(/C=N/NC(=S)Nc2cccnc2)c(F)c1F,101.0*,6.3,-42.2,37.3,-16.7,19.6,43.7*
Cc1cccc(-n2ncc3c(N4CCOCC4)ncnc32)c1,22.6,23.4,65.6*,-38.9,-14.7,22.4,nt
